{"source": "PubChem BioAssay (NCATS)", "note": "Inconclusive results are not listed. Calls of active or inactive are those of the source. The call rests on the fitted dose curve; in most records, active means well fitted inhibition curve with a large enough effect; inconclusive means small, poorly fitted or top-dose-only effect; inactive means flat fitted curve, though single readings scatter.", "data": [{"test_system": "CRL-7250", "assay": "qHTS assay to identify novel small-molecules to repurpose for Merkel cell carcinoma treatment (AID 1296009); further: nearly all actives have a fitted effect of over 60% in size", "settings": "MCC and control cell lines, CellTiter-Glo viability, 72 h; series mostly up to 92 µM; activity change, negative = cytotoxicity: at the top concentration", "how_it_was_run": "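Dose-response viability screen; 72 hr exposure at 37 degree celsius; CellTiter-Glo added, 10 min room temperature, luminescence read; RLUs scaled between no-cell and DMSO wells.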", "values": [{"molecule": "C[C@@H]1O[C@@H](O[C@H]2[C@H](O)[C@@H](C(=O)O)O[C@@H](O[C@H]3CC[C@@]4(C)C(CC[C@]5(C)C4CC=C4C6CC(C)(C)CC[C@]6(C(=O)O)CC[C@]45C)C3(C)C)[C@@H]2O[C@@H]2O[C@H](CO)[C@@H](O)[C@H](O)[C@H]2O)[C@H](O)[C@H](O)[C@H]1O", "note": "(stereo not given in full)", "outcome": "inactive [at 9.27 µM]"}, {"molecule": "CC1(C)CC[C@@]2(C(=O)O[C@@H]3O[C@H](CO)[C@@H](O)[C@H](O)[C@H]3O)C(C1)C1=CCC3[C@@]4(C)CC[C@@H](O[C@@H]5O[C@H](C(=O)O)[C@@H](O[C@@H]6OC[C@@H](O)[C@H](O)[C@H]6O)[C@H](O[C@@H]6OC[C@](O)(CO)[C@H]6O)[C@H]5O)C(C)(C)C4CC[C@@]3(C)[C@]1(C)C[C@H]2O", "note": "(stereo not given in full)", "outcome": "inactive [at 9.27 µM]"}, {"molecule": "CC(C)C1CCC(CO)=CC1/C=C(\\CO)C(=O)OCC1(O)CCC(C(C)C)C2C=C(C(=O)O)COC(=O)C21", "note": "(stereo not given)", "outcome": "inactive [at 17.4 µM]"}, {"molecule": "COc1cc([C@H]2OC[C@]3(OC(C)=O)[C@@H](c4ccc(O[C@@H]5O[C@H](CO)[C@@H](O)[C@H](O)[C@H]5O)c(OC)c4)OC[C@H]23)ccc1O", "outcome": "inactive [at 17.4 µM]"}, {"molecule": "COc1cc2c(cc1OC)N1C(=O)C[C@]34C=CCN5CC[C@@H]2[C@@H](CC3)[C@]514", "outcome": "inactive"}]}]}
